Assay outcomes: PubChem BioAssay, National Center for Advancing Translational Sciences (NCATS)
BLM helicase inh: qHTS Assay for Inhibitors of Bloom's syndrome helicase (BLM) | AID 2528, 2010 | recombinant BLM DNA unwinding, fluorescence dequenching | Potency, µM (doses to about 56.1 µM), most hits filed as inhibitors | 350,000 compounds, 0.2% hits | RecQ-like DNA helicase BLM (Homo sapiens), P54132; also: nearly all actives have a fitted effect of over 35% in size
RECQ1 inh: qHTS Assay for Inhibitors of RecQ-Like Dna Helicase 1 (RECQ1); ATP-dependent DNA helicase Q1 (Homo sapiens), P46063; 240,000 compounds, 0.54% hits; RECQ1 DNA unwinding, red fluorescence kinetic read; Potency, µM (highest dose often 57.3 µM), actives largely listed as inhibitors; also: nearly all actives have a fitted effect of over 30% in size
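50 nM RECQ1T1 preincubated 15 min with compound in Tris pH 8.0 buffer with MgCl2, DTT, Tween-20 and 2.5 ug/ml poly(dI-dC); started with 200 nM TAMRA/BHQ-2 forked duplex and 2 mM ATP. Unwinding read as fluorescence (525/598 nm), two reads 2 h apart.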
FEN1 inhibitor: qHTS Assay for the Inhibitors of Human Flap endonuclease 1 (FEN1). P39748. 390,000 compounds, 0.35% hits. AID 588795, 2011. Recombinant FEN1 flap cleavage, fluorescence, 15 min. Potency, µM (doses to about 114 µM), usual class: inhibitors; also: nearly all actives have a fitted effect of over 65% in size
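Potency values derive from four-parameter Hill fits of normalized qHTS data. The reaction used 10 nM FEN1 preincubated 15 min at room temperature with compound, then 50 nM DNA substrate, read at 0 and 15 min.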
TDP1 inh: qHTS Assay for Inhibitors of Tyrosyl-DNA Phosphodiesterase (TDP1); Potency, µM (titrated, usually from 130 µM), hits mostly inhibitors; Tyrosyl-DNA phosphodiesterase 1 (Homo sapiens), Q9NUW8; recombinant TDP1, AlphaScreen DNA substrate cleavage; 350,000 compounds, 0.28% hits; also: nearly all actives have a fitted effect of over 40% in size
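E. coli-derived human Tdp1, 1 nM final. Cpd preinc 15 min RT; substrate 15 nM final, 5 min RT; AS bead mix 10 ug/ml final, 10 min RT. Signal loss = tyrosine-FITC cleavage. No-enzyme wells = max signal.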
APE1 inh-1: qHTS Assay for Inhibitors of the Human Apurinic/apyrimidinic Endonuclease 1 (APE1); DNA repair nuclease/redox regulator APEX1 (Homo sapiens), P27695; recombinant APE1, TAMRA/BHQ-2 abasic DNA cleavage fluorescence; Potency, µM (highest dose often 65.8 µM), hits mostly inhibitors; 350,000 compounds, 0.35% hits; AID 2517, 2012; also: nearly all actives have a fitted effect of over 55% in size
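Quantitative HTS: incision of a TAMRA/BHQ-2 double-stranded substrate bearing a tetrahydrofuran abasic site by 0.75 nM APE1 raises fluorescence. Substrate 50 nM final, added after 15 min compound preincubation at room temperature; progress as third-minus-first kinetic read difference.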
DNA dye displace: Counterscreen for APE1 Inhibitors: Fluorescent Dye Displacement Assay; DNA fluorescent dye displacement counterscreen, fluorescence; 480 compounds, 7% hits; Potency, µM (titrated, usually from 28.5 µM), most hits filed as inhibitors; shares compounds with APE1 inh-1; AID 2564, 2010;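 also: loss of thiazole orange fluorescence as the dye is displaced from duplex DNA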
EndoIV counter: Counterscreen for APE1 Inhibitors: qHTS Assay for Inhibitors of Endonuclease IV | AID 2565, 2010 | 560 compounds, 4% hits | E. coli Endo IV, fluorogenic AP-site DNA cleavage | shares compounds with APE1 inh-1 | Potency, µM (top dose mostly 27.1 µM), usual class: inhibitors
APE1 inh-2: Confirmation qHTS Assay for Inhibitors of the Human Apurinic/apyrimidinic Endonuclease 1 (APE1). shares compounds with APE1 inh-1. purified APE1, fluorogenic abasic-site DNA cleavage. Potency, µM (doses to about 57.1 µM), most hits filed as inhibitors. 750 compounds, 44% hits; also: nearly all actives have a fitted effect of over 30% in size
APE1 FP inh: qHTS FP-Based Assay for Inhibitors of the Human Apurinic/apyrimidinic Endonuclease 1 (APE1). shares compounds with APE1 inh-1. APE1 binding to TAMRA-labelled double-stranded DNA, fluorescence polarization displacement. Potency, µM (titrated, usually from 28.5 µM), usual class: inhibitors. 480 compounds, 7% hits
Hits are given with their value; i = inactive; ? = inconclusive; nt = no result shown; ! = not active in a repeat; [ ] = dose if it differs, or a comment. Hits are enriched below; roughly 0.92% of the tested compounds scored in any of these assays. Calls follow the shape of the dose curve; as a rule, active = well fitted curve in the direction sought with a large enough effect; inconclusive = small, poorly fitted or top-dose-only effect, or another doubt; inactive = no such curve, though single readings can be large; an effect the other way counts as inactive or inconclusive.

SMILES	BLM helicase inh	RECQ1 inh	FEN1 inhibitor	TDP1 inh	APE1 inh-1	APE1 inh-2	others
COc1cc(N)c(Cl)cc1C(=O)OCCN1CCCCC1	i	i	10.6µM	i	?	i	DNA dye displace=i;EndoIV counter=i;APE1 FP inh=i
CCOC(=O)c1cc2c(=O)n3ccccc3nc2n(Cc2ccco2)c1=NC(=O)c1ccccc1OC	i	i	i	79µM!	?	i
COc1cc2nc(Cl)nc(NC(C)C)c2cc1OC	nt	nt	i	nt	nt	nt
CCC(=O)N1CCc2cc(S(=O)(=O)NC(C(=O)Nc3cc(OC)cc(OC)c3)C(C)C)ccc21 (configuration not stated)	i	nt	i	i	nt	nt
O=c1c2ccccc2nc(COc2ccccc2)n1/N=C/c1ccc(O)c(O)c1	i	28µM	i	i	?	?	DNA dye displace=?;EndoIV counter=i;APE1 FP inh=i
Cc1ccc(NS(=O)(=O)c2ccc3c(c2)CCC(=O)N3)cc1Cl	nt	nt	nt	i	nt	nt
CNc1ccccc1	nt	i	i	i	i	nt
COc1cccc(-c2ccc3ncnc(NCc4cc(C)cs4)c3c2)c1	nt	nt	i	i	i	nt
CC(=O)C1=C(O)C(=O)N(Cc2ccccc2)C1c1ccco1 (configuration not stated)	i	i	i	0.79µM	1µM	?	DNA dye displace=i;EndoIV counter=i;APE1 FP inh=i
CCNc1cccc(S(=O)(=O)N2CCN(S(=O)(=O)c3ccc4c(c3)OCCO4)CC2)c1	nt	nt	nt	i	nt	nt
Cc1nc2c(c(C)c1CCC(=O)N1CCN(c3ccccc3)CC1)c(=O)n(C)c(=O)n2C	i	nt	i	i	nt	nt
COc1ccc(C(=O)c2ccc(CC#N)s2)cc1	i	i	i	89.1µM	i	i
Cc1ccc(N(C)S(=O)(=O)c2ccc3c(c2)CCC(=O)N3)cc1C	nt	nt	nt	i	nt	nt
CN(/N=C/c1ccc(N(C)C)cc1)C1=NS(=O)(=O)c2ccccc21	i	nt	i	nt	23.8µM	nt
Fc1ccc(-c2noc3ncnc(Nc4ccc(F)cc4F)c23)cc1	i	nt	i	i	nt	nt
Cc1ccc(N=Cc2cc(Cc3ccccc3Cl)cc([N+](=O)[O-])c2O)c(O)c1	15.8µM	?	i	i	i	nt
COc1ccc(C)cc1NC(=O)COC(=O)c1ccc([N+](=O)[O-])o1	i	i	i	i	i	nt
Cc1ccc(NC(=O)c2sc3ncnc(N(C)C4CCCCC4)c3c2C)cc1	i	nt	i	i	nt	nt
Nc1c(S(=O)(=O)O)cc(Nc2ccc(Nc3nc(Cl)nc(Nc4ccc(S(=O)(=O)O)cc4)n3)c(S(=O)(=O)O)c2)c2c1C(=O)c1ccccc1C2=O	nt	0.89µM	2µM	i	0.63µM	0.71µM	EndoIV counter=10µM
O=C(NCCCN1CCCCCC1)c1cc2c(=O)oc3ccccc3c2s1	i	nt	71µM	i	i	nt
Cn1nc([N+](=O)[O-])nc1S(C)(=O)=O	i	i	i	i	?	?	DNA dye displace=i;EndoIV counter=i;APE1 FP inh=i
O=C(CSc1nc2ccccc2c(=O)[nH]1)Nc1ccc(C(=O)O)cc1	i	i	i	50µM	i	i
CCN(CC)c1ccc(/C=C/c2ccc3ccc(OC)cc3[n+]2CC)cc1	i	nt	35µM	nt	i	nt
O=C1c2ccccc2C(=O)N1c1noc2ccccc12	nt	nt	nt	i	nt	nt
CCOc1ccc(N2CC(NC(=O)c3cc4ccccc4o3)CC2=O)cc1 (configuration not stated)	i	nt	i	i	nt	nt
SMILES	BLM helicase inh	RECQ1 inh	FEN1 inhibitor	TDP1 inh	APE1 inh-1	APE1 inh-2	others
COc1ccc(OC)c(-c2csc(N(Cc3ccco3)C(=O)c3ccco3)n2)c1	i	i	i	i	?	?	DNA dye displace=i;EndoIV counter=?;APE1 FP inh=i
O=C(CSc1nc(NS(=O)(=O)c2ccccc2)cc(=O)[nH]1)Nc1ccc(Cl)cc1	?	i	i	7.1µM	i	i
CN=c1scc(-c2ccccc2F)n1/N=C/c1ccc[nH]1	i	i	i	i	35.5µM	?	DNA dye displace=i;EndoIV counter=i;APE1 FP inh=i
COc1ccc(/C=C/C(=O)O)cc1S(=O)(=O)NC1CCS(=O)(=O)C1 (configuration not stated)	i	i	i	50µM	i	nt
Cc1cc(C)c2nccc(/C=C/c3ccc(N(C)C)cc3)c2c1	nt	nt	i	nt	nt	nt
COc1cc2nc(NC3CCN(C)CC3)nc(NC3CCN(C)CC3)c2cc1OC	nt	nt	45µM	nt	nt	nt
CCCCC[C@H](O)/C=C/[C@@H]1[C@@H](C/C=C\CCCC(=O)OC)[C@@H](O)C[C@H]1O	i	i	?	50µM	i	i
COc1ccc(/C=N/NC(=O)c2cccc(NC(=O)c3ccc(F)cc3)c2)c(C(=O)O)c1OC	i	i	i	50.1µM	i	i
CCOC(=O)c1ccc2c(c1)C1C=CCC1C(C(=O)O)N2 (configuration not stated)	28.2µM	8.91µM	nt	i	?	nt
Cc1ccc(C(=O)Nc2nc3nc(-c4ccccc4)cc(=O)n3[nH]2)cc1	i	i	i	45µM	i	?
COC(=O)c1cc2oc3ccccc3c2n1Cc1ccccn1	i	i	i	i	?	i	DNA dye displace=i;EndoIV counter=i;APE1 FP inh=i
Cn1c(=O)c2c(SCC(=O)N3CCc4ccccc43)nc(-c3ccccc3Cl)nc2n(C)c1=O	i	nt	i	i	nt	nt
O=C1CCCc2oc3ccc(NS(=O)(=O)c4cccc5cccnc45)cc3c21	i	i	i	50.1µM	?	?
COc1ccc(/C=C/C(=O)NCC(=O)N=Nc2c(O)[nH]c3ccc([N+](=O)[O-])cc23)cc1	?	nt	?	50µM	?	nt
Cc1noc(C)c1COc1ccc(C(=O)Nc2ccccn2)cc1	i	nt	i	i	i	nt
Cn1nc(-c2ccc(OCC(=O)Nc3ccccc3)cc2)c2ccccc2c1=O	i	i	i	i	i	nt
[O-][n+]1cccc2c(Br)cc(Br)c(O)c21	i	i	?	i	i	nt
